# Data reported in PubChem BioAssay (EPA / NIEHS).
# Records with an inconclusive call do not appear. Calls of active or inactive are those of the source. How the source made its calls: active means hit-call score of the fitted dose curve at least 0.9, where 1 is the maximum; inconclusive means response in the unintended direction; inactive means score below 0.9.
# Molecular target: Oxysterols receptor LXR-alpha (Homo sapiens) (UniProt Q13133)
# Experiment: ATG_LXRa_TRANS: Attagene TRANS-FACTORIAL HepG2 Assay for human Liver X Receptor alpha (LXRa) (AID 2282980)
# Details: HepG2 Attagene TRANS reporter, LXRa transactivation
# Experimental: ATG_TRANS is a cell-based, multiplexed-readout assay that uses HepG2, a human liver cell line, with measurements taken at 24 hours after chemical dosing in a 24-well plate.ATG_LXRa_TRANS is one of 30 assay component(s) measured or calculated from the ATG_TRANS assay. It is designed to make measurements of mRNA induction, a form of inducible reporter, as detected with fluorescence intensity signals by Reverse transcription polymerase chain reaction (RT-PCR) and Capillary electrophoresis technology.Data from the assay component ATG_LXRa_TRANS was analyzed into 1 assay endpoint. This assay endpoint, ATG_LXRa_TRANS, was analyzed in the positive analysis fitting direction relative to DMSO as the negative control and baseline of activity. Using a type of inducible reporter, measures of mRNA for gain-of-signal activity can be used to understand the reporter gene at the transcription factor-level as they relate to the gene NR1H3. Furthermore, this assay endpoint can be referred to as a primary readout, because this assay has produced multiple assay endpoints where this one serves a reporter gene function. To generalize the intended target to other relatable targets, this assay endpoint is annotated to the nuclear receptor intended target family, where the subfamily is non-steroidal.
# Human liver HepG2 cells are transiently transfected with multiple reporter transcription units (MRTUs) in 6-well plates using FuGene 6 reagent (Roche; 3 ml FuGene/1 mg DNA). The MRTU constructs are regulated by a cis-regulating element (promoter). […] A major difference between the CIS and TRANS system is that in CIS activities of endogenous TFs are measured, whereas the TRANS assay evaluates changes in activities of exogenous, chimeric NR-Gal4 proteins. […] At the end of 24 hour incubation, total RNA was isolated using TriZol reagent (Invitrogen). The isolated RNA is then reverse-transcribed using oligo(dT) primer and Mo-MLV reverse transcriptase (Invitrogen) with DNAse I (Ambion) treatment for 30 min. The one-tenth of the produced cDNA was amplified by PCR using Taq DNA polymerase (Invitrogen) and two reporter sequence-specific primers. The PCR products were fluorescently labeled by primer extension with 6-arboxyfluorescein (6-FAM) 5'-labeled reporter sequence-specific primer (2 min at 95 C, 20 s at 68 C and 10 min at 72 C) and these products were digested with 5U of HpaI (New England Biolabs) for 2h at 37 C. The fragments were purified using Qiaquick PCR columns (Qiagen), analyzed on an ABI 3130xL genetic analyzer (Applied Biosystems) with peak positions identified by using a set of X-rhodamine (ROX)-labeled MapMarker1000 molecular weight standards (BioVentures). The raw capillary electrophoresis data was processed using Attagraph software (Attagene).
# Oxysterols receptor LXR-alpha (Homo sapiens), sequence (Q13133 whole entry, looked up): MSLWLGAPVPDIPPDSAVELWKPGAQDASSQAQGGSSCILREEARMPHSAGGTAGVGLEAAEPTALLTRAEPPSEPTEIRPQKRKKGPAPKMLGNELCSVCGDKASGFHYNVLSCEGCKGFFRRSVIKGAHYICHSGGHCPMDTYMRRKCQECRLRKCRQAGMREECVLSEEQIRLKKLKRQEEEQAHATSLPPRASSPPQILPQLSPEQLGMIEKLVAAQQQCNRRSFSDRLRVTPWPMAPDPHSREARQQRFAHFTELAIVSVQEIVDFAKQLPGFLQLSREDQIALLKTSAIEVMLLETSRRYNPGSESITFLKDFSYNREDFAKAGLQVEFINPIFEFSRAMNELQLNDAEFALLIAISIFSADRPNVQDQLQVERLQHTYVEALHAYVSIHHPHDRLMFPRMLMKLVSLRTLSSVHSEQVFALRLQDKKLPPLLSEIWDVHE
SMILES,outcome,AC50
CO/N=C(/C1=NOCCO1)c1ccccc1Oc1ncnc(Oc2ccccc2Cl)c1F,inactive,
CC(C)N1C(=O)c2ccccc2NS1(=O)=O,,50 µM (active)
CCN(CC)C(=O)C(C)Oc1cccc2ccccc12 (stereo not given),inactive,
CCSC(=O)N1CCCCCC1,inactive,
CCCC(=NOCC)C1=C(O)CC(CC(C)SCC)CC1=O (stereo not given),inactive,
Cc1cc(C)nc(Nc2ccccc2)n1,inactive,
CC(C)C1(C)N=C(c2ncccc2C(=O)O)NC1=O (stereo not given),inactive,
COC(=O)NC(=S)Nc1ccccc1NC(=S)NC(=O)OC,inactive,
CCCN(CC)CC1COC2(CCC(C(C)(C)C)CC2)O1 (stereo not given),inactive,
N#Cc1c(Cl)cccc1Cl,inactive,
CC(C)Nc1nc(Cl)nc(NC(C)C)n1,inactive,
O=C1C2CC=CCC2C(=O)N1SC(Cl)(Cl)Cl (stereo not given),inactive,
COP(=S)(OC)Oc1ccc([N+](=O)[O-])c(C)c1,inactive,
CN=C=S,inactive,
Clc1cccc(C(Cl)(Cl)Cl)n1,inactive,
COP(=S)(OC)SCn1nnc2ccccc2c1=O,inactive,
CCOP(=S)(OCC)Oc1nc(Cl)n(C(C)C)n1,,14.9 µM (active)
CCNP(=S)(OC)O/C(C)=C/C(=O)OC(C)C (stereo not given),inactive,
COc1cc(OC)nc(NC(=O)NS(=O)(=O)c2ncccc2OCC(F)(F)F)n1,inactive,
CC(C)(C)C(=O)C(Oc1ccc(Cl)cc1)n1cncn1 (stereo not given),inactive,

SMILES,outcome,AC50
CCOP(=O)(OCC)Oc1nc(Cl)c(Cl)cc1Cl,inactive,
Nc1cnn(-c2ccccc2)c(=O)c1Cl,inactive,
COP(=O)(OC)O/C(C)=C/C(=O)N(C)C,inactive,
CNC(=O)Oc1cccc2ccccc12,inactive,
N#Cc1c[nH]cc1-c1cccc2c1OC(F)(F)O2,inactive,
Cc1cnc(C2=NC(C)(C(C)C)C(=O)N2)c(C(=O)O)c1 (stereo not given),inactive,
CCOc1nc(C(Cl)(Cl)Cl)ns1,inactive,
COC(=O)c1c(C(F)F)nc(C(F)(F)F)c(C2=NCCS2)c1CC(C)C,inactive,
CC1(C)CON(Cc2ccccc2Cl)C1=O,inactive,
CNC(=O)N(C)c1nnc(C(C)(C)C)s1,inactive,
CCCCOCN(C(=O)CCl)c1c(CC)cccc1CC,inactive,
N#CN=C1SCCN1Cc1ccc(Cl)nc1,inactive,
CS(=O)(=O)c1ccc(C(=O)C2C(=O)CCCC2=O)c([N+](=O)[O-])c1,inactive,
COc1cc(Cl)c(OC)cc1Cl,inactive,
O=c1n(Cl)c(=O)n(Cl)c(=O)n1Cl,inactive,
CCOC(=O)C(C)OC(=O)c1cc(Oc2ccc(C(F)(F)F)cc2Cl)ccc1[N+](=O)[O-] (stereo not given),inactive,
CS(=O)(=O)c1cc(C(F)(F)F)ccc1C(=O)c1cnoc1C1CC1,inactive,
Cn1c(-c2ccccc2)cc(-c2ccccc2)[n+]1C,inactive,
CC(C)=CC1C(C(=O)OCc2coc(Cc3ccccc3)c2)C1(C)C (stereo not given),inactive,
CC(C)Oc1cccc(NC(=O)c2ccccc2C(F)(F)F)c1,inactive,
